Screening data as filed in PubChem.
Shown are actives, neighbours in structure and some others; about 2.6% of the full set was active somewhere.
TWEAK-Fn14 inh: blocks TWEAK-Fn14 interaction in a reporter cell assay | TWEAK-stimulated Fn14 reporter cells, luciferase luminescence, 8 h | inhibition, % at 10 µM | 360,000 compounds, 2% hits | AID 1159606; in the data active = inhibition above about 50%
KKLEB cytotox: CF airway cell cytotoxicity counter-screen; KKLEB CF airway cells viability, ATPlite luminescence, overnight; active compounds read low; cells stimulated with P. aeruginosa culture filtrate; activity change (cytotoxicity), % at 5 µM; 360,000 compounds, 0.36% hits; AID 602141;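 active = corrected activity change at or below -50% at 5 µM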
CF NFkB block: cystic fibrosis NF-kB activation inhibition | inhibition, % at 5 µM | AID 588850 | KKLEB NF-kB-GFP reporter, PAF-induced, GFP fluorescence overnight | 360,000 compounds, 0.86% hits;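 active = at least 50% inhibition at 5 µM, scaled per plate between neutral and stimulator controls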;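 also: PAF is a Pseudomonas aeruginosa culture filtrate used as stimulus; plate controls were PAF-stimulated DMSO wells for no effect and unstimulated DMSO wells for full effect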
TROY signal inh: inhibitors of TROY-dependent NF-kB signaling; Q293 LMP1-TROYcd NF-kB luciferase reporter, 4 h; inhibition, % at 10 µM; 360,000 compounds, 0.98% hits; AID 1347056;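 active = compounds whose plate-normalised and pattern-corrected inhibition of the luciferase reporter signal at the single screening dose is 50% or more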
LGR2 antag: inhibitors of bursicon-induced Drosophila LGR2 receptor cAMP signaling; HEK293 LGR2, CRE-luciferase, bursicon-stimulated, 4 h; inhibition, % at 9.99 µM; 380,000 compounds, 0.35% hits; AID 720647;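 active = drop in luminescence signal, shown as inhibition above about 50% in the replicate tests, limit read from the data, passing the limit was not always enough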;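 also: agonist challenge used bursicon conditioned medium at about half maximal strength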
EWS-Fli inh: EWS/Fli transcriptional activity inhibition; A673 NR0B1-luciferase reporter, viability-normalised; 350,000 compounds, 0.67% hits; inhibition, % at 12.6 µM;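 active = mean inhibition of at least 50% after viability correction, with every replicate also passing that limit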;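 also: firefly luciferase signal divided by Alamar Blue viability fluorescence both relative to DMSO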
DNA binder FP: DNA binding small molecules | shares compounds with EWS-Fli inh | salmon sperm DNA acridine orange fluorescence polarization | AC35, µM (highest dose often 68 µM), for the others: at the top dose activity change, negative = DNA binding | 640 compounds, 2% hits | AID 720586;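 active = fitted curve reaches a 35% signal fall AC35 below twice the sample's top valid tested dose, actives reach about 48 µM in these data; inactive = the rest, including activity in the rising direction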;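 also: lower polarization ratio signals compound binding to DNA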
The depositor's hits bear a star; . = not tested or not shown; ! = repeats disagree.

SMILES	TWEAK-Fn14 inh	KKLEB cytotox	CF NFkB block	TROY signal inh	LGR2 antag	EWS-Fli inh	DNA binder FP
O=C(/C=C/c1ccc(Cl)cc1Cl)N(Cc1ccc(Cl)cc1)C1CCS(=O)(=O)C1 (stereo unspecified)	13	1	2	36	-2	70*	-10%
COc1ccc(S(=O)(=O)Nc2ccc3c(c2)CC(=O)N([C@H](C)CO)C[C@@H](C)[C@H](CN(C)Cc2ccncc2)O3)cc1	.	.	.	.	-4	2	.
CC(C)NC(=O)N(C)C[C@H]1Oc2cc(C#C[C@@H](C)O)ccc2S(=O)(=O)N([C@H](C)CO)C[C@@H]1C	.	.	.	.	-15	-10	.
CN=c1scc(-c2ccccc2F)n1/N=C/c1ccc(O)c(O)c1O	99*	-34	-3	92*	70*	56*	-3%
Cc1cccc(NC(=O)CN2CCN(C(=O)CNC(=O)c3ccc(-c4ccccc4)cc3)CC2)c1C	35	-27	29	30	29	66*	13%
COC(=O)C[C@@H]1CC[C@@H]2[C@H](COc3ccc(NC(=O)c4ccc(F)cc4)cc3C(=O)N2C)O1	.	.	.	.	8	57*	11%
Oc1c(C(c2ccc(Cl)cc2)N2CCCC2)cc(Cl)c2cccnc12 (stereo unspecified)	-4	-26	31	0	19	53*	-2%
Cc1cccc(C)c1OCCOC(=O)c1cccc(S(=O)(=O)N2CCOCC2)c1	-8	-4	-1	11	-5	-7	.
CCOC(=O)c1c(-c2ccc(C)cc2)csc1NC(=O)CCN1CCOCC1	9	3	0	-2	-2	81*	-9%
CCOc1ccc2[nH]c3c(N4CCc5ccccc5C4)ncnc3c2c1	27	-2	2	13	.	47	.
CCCCSc1ccc2nc(-c3ccc(C#N)cc3)cn2c1	38	6	-4	32	-54	.	.
C[C@@H]1CN([C@@H](C)CO)C(=O)Cc2cc(NC(=O)Cn3cnnn3)ccc2O[C@@H]1CN(C)Cc1ccc(Oc2ccccc2)cc1	.	.	.	.	5	70*	-2%
O=C(CC1SC(=O)N(Cc2cccc3ccccc23)C1=O)Nc1nccs1 (stereo unspecified)	-16	-1	9	11	.	.	.
COC(=O)C[C@@H]1CC[C@@H]2[C@H](COc3ccc(NC(=O)Nc4cccc(C#N)c4)cc3C(=O)N2C)O1	.	.	.	.	29	65*	1%
O=C(C[C@@H]1CC[C@H]2[C@@H](COC[C@@H](O)CN2C(=O)c2ccc(F)cc2)O1)NCc1cccc(F)c1	.	.	.	.	-1	1	.
Cn1cnc(S(=O)(=O)N[C@H]2C=C[C@H](CC(=O)N3CCN(c4ccccc4)CC3)O[C@H]2CO)c1	.	.	.	.	3	.	.
CCN1C(=O)Nc2cccc3cccc1c23	31	-2	-105	4	6	43	.
COc1ccc(-c2c(-c3cc(OC)cc(OC)c3)sc3ccc(OC)cc23)cc1	-32	6	-2	-1	3	1	.
COc1ccccc1NC(=O)N1CCCCN2[C@@H](CO)[C@@H](c3ccc(-c4ccccc4)cc3)[C@@H]2C1	.	.	.	.	.	8	.
CS(=O)(=O)N1CC2(C1)[C@H](c1ccccc1)[C@H](CO)N2C(=O)C1CCC1	.	.	.	.	4	-3	.
O=C(CCCN1C(=O)S/C(=C\c2ccccc2)C1=O)NNC(=O)c1ccccc1O	35	-5	14	24	-23	74*	13%
COc1ccc(CCC(C)NCC2CCCCC2)cc1 (stereo unspecified)	-6	-7	-6	17	10	90*	2%
CC(=O)c1cccc(NC(=O)c2ccc3c(c2)OCO3)c1	-13	5	0	-38	.	-62	.
Cc1c(Cc2ccc3c(c2)OCO3)sc(NC(=O)C(C)(C)C)c1C#N	16	-6	21	20	-9	55*	-3%
